Screens from PubChem.
GoLoco inh red = inhibitors of human Gai1-RGS12 GoLoco interaction (red fluorophore); P63096; Gai1:RGS12 GoLoco peptide FP, rhodamine, 10 min; Potency, µM (doses to about 61.6 µM), most hits filed as inhibitors; 230,000 compounds, 0.44% hits; active means well fitted inhibition curve with a large enough effect, not every such curve was filed as active; inactive means no such curve, though single readings can be large or run the other way; further: nearly all actives have a fitted effect of over 30% in size
ALDH1A1 inh = ALDH1A1 (human) enzyme inhibition; Potency, µM (top dose mostly 75.3 µM), hits mostly inhibitors; P00352; AID 1030; Purified ALDH1A1, NADH fluorescence, propionaldehyde substrate; 220,000 compounds, 7.3% hits; active means well fitted inhibition curve with a large enough effect, not every such curve was filed as active; inconclusive means small, poorly fitted or top-dose-only effect, or another doubt; inactive means no such curve, though single readings can be large or run the other way
Target sequence (P00352 whole entry, looked up): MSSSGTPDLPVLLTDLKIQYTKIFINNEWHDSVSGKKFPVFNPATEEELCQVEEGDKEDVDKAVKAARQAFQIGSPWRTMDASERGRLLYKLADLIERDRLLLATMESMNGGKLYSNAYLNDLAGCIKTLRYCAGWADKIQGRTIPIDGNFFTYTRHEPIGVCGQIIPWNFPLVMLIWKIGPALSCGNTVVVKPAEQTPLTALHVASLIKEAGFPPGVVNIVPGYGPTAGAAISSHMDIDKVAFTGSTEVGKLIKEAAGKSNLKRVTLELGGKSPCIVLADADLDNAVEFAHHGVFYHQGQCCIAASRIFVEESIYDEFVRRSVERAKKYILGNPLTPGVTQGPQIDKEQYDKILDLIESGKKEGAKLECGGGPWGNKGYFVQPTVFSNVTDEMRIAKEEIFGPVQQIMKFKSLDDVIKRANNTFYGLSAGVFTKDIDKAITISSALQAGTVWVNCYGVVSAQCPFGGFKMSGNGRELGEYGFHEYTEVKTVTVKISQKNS
Coupling enz = inhibits coupling enzyme system, counter-screen for aldolase hits | coupling enzyme system counterscreen, AmpLite Red fluorescence | activity change, negative = inhibition, % at 58.2 µM, hits read low | 290,000 compounds, 0.67% hits | AID 2472; in the data active means activity change below about -30%
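Counterscreen of the coupled detection system alone, without aldolase: glyceraldehyde-3-phosphate coupling enzymes plus AmpLite Red readout. Compounds at 57.5 uM final, 10 min RT preincubation, 20 min RT reaction, fluorescence 525/598 nm.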
JMJD2E inh = inhibitors of human JMJD2E histone demethylase | B2RXH2 | 230,000 compounds, 1.6% hits | JMJD2E catalytic domain, FDH-coupled NADH fluorescence (FDH is formaldehyde dehydrogenase) | Potency, µM (top dose mostly 57.1 µM), usual class: inhibitors; active means well fitted inhibition curve with a large enough effect, not every such curve was filed as active; inconclusive means small, poorly fitted or top-dose-only effect, or another doubt; inactive means no such curve, though single readings can be large or run the other way; further: nearly all actives have a fitted effect of over 50% in size
NPSR antagonist = neuropeptide S receptor (human) antagonism, cAMP. Q6W5P4. CHO-NPSR cells, cAMP TR-FRET, antagonist mode. Potency, µM (top dose mostly 38.3 µM), hits mostly inhibitors. 220,000 compounds, 1% hits. AID 1461; further: nearly all actives have a fitted effect of over 50% in size
Sfp PPTase inh = Sfp phosphopantetheinyl transferase inhibition. Q9F4F7. Biochemical Sfp PPTase activity, qHTS. Potency, µM, actives largely listed as inhibitors. 310,000 compounds, 3.5% hits;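 further: the enzyme is Sfp with the accession as filed and its product quenches rhodamine fluorescence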
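Fluorescence-quenching assay: 15 nM Sfp-PPTase preincubated 15 min at room temperature with compound, then 5 uM rhodamine-CoA and 12.5 uM BHQ-2-labelled YbbR peptide added. Fluorescence (ex 525/em 598 nm) read at start and after 30 min; difference gives rate.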
Numbers stand for hits; . = inactive; ? = inconclusive; / = no result shown; ! = not active in a repeat; [ ] = remark or other dose. An excerpt weighted towards active compounds, which were near 8.5% of everything screened. Unless noted, the call rests on the fitted dose curve; in most records, active means well fitted curve in the direction sought with a large enough effect; inconclusive means small, poorly fitted or top-dose-only effect, or another doubt; inactive means no such curve, though single readings can be large; an effect the other way counts as inactive or inconclusive.

SMILES | GoLoco inh red | ALDH1A1 inh | Coupling enz | JMJD2E inh | NPSR antagonist | Sfp PPTase inh
O=C1C(=O)c2ccccc2C(O)=C1C(CCc1ccccc1)C1=C(O)c2ccccc2C(=O)C1=O | .[14.2 µM] | ? | / | / | / | /
CC(=O)c1cccc(NC(=O)COC(=O)c2cccs2)c1 | . | 14.1µM | . | . | . | .
O=C1CC(N2CCN(c3ccc(F)cc3)CC2)C(=O)N1c1ccc2c(c1)OCO2 (stereo unspecified) | . | 18.9µM | . | . | . | .
COc1ccc(C(=O)C2C3C4COC(O4)C(=O)C3C3C=Cc4ccccc4N32)c(OC)c1 (stereo unspecified) | . | ? | . | ? | / | 79µM
Cc1ccc2c(c1)cc1c(=O)n(CC(=O)N3CCCC3)nc(C)n12 | / | / | / | / | / | .
C/C=C\C=C\C(=O)Nc1cccc(C2=NOC3(C2)C[C@@H](C(N)=O)N(C(=O)C(c2ccccc2)c2ccccc2)C3)c1 (stereo partly specified) | . | / | . | . | . | 18µM
C1CCN(c2nc3nonc3nc2N2CCCCC2)CC1 | . | ? | . | . | . | .
Cc1c(Br)c([N+](=O)[O-])nn1C(C)C(=O)Nc1ccc2c(c1)OCO2 (stereo unspecified) | . | ? | / | . | . | .
CCN1CNC(=S)N(C(C)c2ccccc2)C1 (stereo unspecified) | . | . | . | . | . | .
COC(=O)c1cc(S(=O)(=O)N2CCCCCC2)c[nH]1 | / | / | . | / | / | .
Cc1sc(NC(=O)CSc2nnc(C)c(=O)[nH]2)c(C#N)c1C | . | 14µM | . | . | . | .
COc1ccc(OC)c(-n2c(SCC(=O)N3CCc4ccccc43)nc3c(c2=O)SCC3)c1 | . | . | . | . | . | .
Cc1onc(-c2c(Cl)cccc2Cl)c1C(=O)ONC(=O)c1ccccc1 | . | ? | . | . | . | .
CCOc1cc2c(C#N)c(N3CCNCC3)nc(N)c2c(N)n1 | . | ? | . | ? | . | .
COc1cc(C(Nc2ccc(S(=O)(=O)N3CCC(C)CC3)cc2)C(=O)NCC2CCCO2)cc(OC)c1OC (stereo unspecified) | . | 3.5µM | . | . | . | .
O=C(CCC(=O)Nc1ccccc1)NNS(=O)(=O)c1ccc(Cl)cc1 | / | / | / | / | / | 56µM
Nn1c(SCc2cccc(C(F)(F)F)c2)nnc1-c1ccco1 | . | 22µM | . | . | .[7.67 µM] | .
Cn1nc(C(F)(F)F)c(-c2cccc(C(F)(F)F)c2)c1NC(=O)CSCC(=O)O | . | / | . | . | . | .
COC(=O)c1ccc(CSc2nc(C)nc3sc(C)c(C)c23)o1 | / | . | . | . | . | 25µM
Cc1ccc(S(=O)(=O)N2C(=O)C(c3ccccc3)SC2=Nc2ccccc2)cc1 (stereo unspecified) | . | 8.91µM | . | . | . | 20µM
COc1ccc(-n2nc3cc(C)c(N)cc3n2)cc1Cl | / | / | . | / | / | 79µM
c1coc(-c2nc3ccccc3nc2-c2ccco2)c1 | . | ? | -38 | ? | . | 14µM
O=c1c2cccc(Cl)c2nc2n1Cc1ccccc1-2 | . | / | . | . | . | 14.1µM
COc1ccccc1NC(=O)CCCC(=O)OCC(=O)c1ccc(F)cc1 | / | / | / | / | / | .
N#C/C(=C\c1ccc(O)c(O)c1)C(=O)N1CCCC1 | . | ? | . | 14.1µM | . | 63.1µM
SMILES | GoLoco inh red | ALDH1A1 inh | Coupling enz | JMJD2E inh | NPSR antagonist | Sfp PPTase inh
Cc1cc(/C=N/NC(=O)C(=O)NCc2ccccn2)c(C)n1-c1ccccc1 | . | 11.2µM | . | . | . | .
Cc1cccc(NC(=O)COC(=O)CCc2ccc(S(=O)(=O)N3CCOCC3)cc2)c1C | . | 3.5µM | . | . | . | .
CCOc1ccc(S(=O)(=O)Nc2ccc(S(=O)(=O)N3CCCC3)cc2)cc1 | . | 3.2µM | . | . | . | .
COc1ccc(CCN=Cc2c(C)[nH]n(-c3ccc([N+](=O)[O-])cc3)c2=O)cc1OC | . | . | . | . | . | .
O=C(NN1CCOCC1)c1ccccc1Br | / | / | . | / | / | .
COc1ccc(CN2C(=O)Cc3c2nc(N)c2c(N)nc(N4CCCCC4)c(C#N)c32)cc1 | . | . | . | 14µM | . | .
COc1ccc(/C=C/C2=CCN(Cc3ccc(OC)cc3)CC2)cc1 | . | . | . | 28µM | . | .
CCN1CCN(Cc2ccc(NC(=O)c3ccc(C)c(NC(=O)c4c[nH]c5cc(C(F)(F)F)ccc5c4=O)c3)cc2C(F)(F)F)CC1 | . | / | . | . | ? | 79µM
COc1ccc2c(c1OC)C(=O)N1c3ccccc3N=C(c3ccc([N+](=O)[O-])cc3)CC21 (stereo unspecified) | . | 10µM | . | . | . | 20µM
COc1cccc(C(=O)Nc2cccc(-c3nc4ncccc4o3)c2C)c1 | . | ? | . | . | ? | .
O=C(CC1SC(=O)N(c2ccccc2)C1=O)Nc1ccccc1 (stereo unspecified) | . | 8.9µM | . | . | . | ?
O=C1CC(N2CCN(c3ccccc3Cl)CC2)C(=O)N1c1ccccc1 (stereo unspecified) | . | 25.1µM | . | . | . | .
O=C1CCCN1CCC1CCN(C2CC(=O)N(c3ccc(F)cc3)C2=O)CC1 (stereo unspecified) | . | 12.6µM | . | . | . | .
Cc1ccc(-n2cc[nH]c2=S)cc1C | . | ? | . | . | . | 79µM
COCCNC(=O)C(=O)NCC1OCCN1S(=O)(=O)c1ccc(F)cc1 (stereo unspecified) | / | / | / | / | / | .
Cc1cc2cc(CNC(=O)Nc3cccc(Cl)c3)ccc2n1C | . | 22µM | . | ? | . | ?
COc1cc(CC(=O)OCn2nnc3ccccc3c2=O)cc(OC)c1OC | . | . | . | . | . | .
Cc1cccc(NC2SC(=O)N(c3ccccc3)C2=O)c1 (stereo unspecified) | . | 1.3µM | . | . | . | .
NC(=O)C1CCN(C(=S)NCc2ccc3c(c2)OCO3)CC1 | . | . | . | . | . | .
NNC(=O)c1ccc(COc2ccc3c(c2)CCC3)cc1 | . | 7.94µM | . | . | . | .
CC(C)Cn1c(Cc2ccccc2)n[nH]c1=S | . | 15.8µM | . | . | . | .
Cc1cccn2c(=O)c(/C=C(\C#N)S(=O)(=O)c3ccccc3)c(N3CCN(C)CC3)nc12 | . | 11.2µM | . | . | .[7.67 µM] | .
CCC(C)NC(=O)c1ccc(C)c(NC(=O)C2=C(C)OCCS2)c1 (stereo unspecified) | / | / | . | / | / | .
C=CCn1c(COc2ccccc2F)nnc1SCC(=O)c1c[nH]c2ccccc12 | . | . | . | . | . | .
COC(=O)c1cc(COC(=O)c2nc3nccc(C)n3n2)oc1C | . | ? | . | . | . | .
O=C(COc1ccc(Cl)cc1Cl)NC(=S)N1CCCc2ccccc21 | . | 7.5µM | . | . | . | 56µM
COc1ccc(-c2cnnc(N/N=C/c3ccc(O)cc3)n2)cc1 | . | . | . | . | . | .
O=C(NCCCO)C(=O)NCCc1ccc(Cl)cc1 | . | . | . | . | . | .
